Sampled rows, rich in hits. Any-hit rate of the full collection: about 4.2%.
CCHF vOTU inh: CCHFV vOTU protease inhibition | AID 651958 | inhibition, % at 11.5 µM | hit rate 0.55% among 370,000 | Pep-AMC fluorescence; note: 0% = vehicle wells with enzyme and 100% = no enzyme wells
RecA intein inh: blocks M. tuberculosis RecA intein splicing. P9WHJ3. cell-free RecA intein splicing, fluorescence. inhibition, % (no concentration beside the values). hit rate 0.75% among 290,000; in the data active = inhibition above about 30%; inconclusive = no clear call, values can overlap the other calls;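 note: 0% = vehicle wells and 100% = reference inhibitor control wells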
FBA Mtb inh: inhibits M. tuberculosis FBA enzyme; P9WQA3; purified M. tuberculosis FBA, fluorescence read-out; inhibition, % at 1 µM; hit rate 2.3% among 360,000; AID 588726; in the data active = inhibition above about 27%;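 note: 0% = vehicle and 100% = reference inhibitor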
Target sequence (P9WQA3 whole entry, looked up): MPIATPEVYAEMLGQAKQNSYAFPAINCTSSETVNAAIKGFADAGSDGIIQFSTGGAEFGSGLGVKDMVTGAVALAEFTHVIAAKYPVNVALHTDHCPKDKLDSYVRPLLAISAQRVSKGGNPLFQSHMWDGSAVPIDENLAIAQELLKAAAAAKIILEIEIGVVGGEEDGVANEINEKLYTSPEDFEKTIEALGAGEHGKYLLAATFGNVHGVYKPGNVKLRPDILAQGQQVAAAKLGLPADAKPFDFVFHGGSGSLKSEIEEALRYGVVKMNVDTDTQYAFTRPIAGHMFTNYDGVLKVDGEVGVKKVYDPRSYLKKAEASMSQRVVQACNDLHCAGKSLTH
Mtb bLac sens: beta-lactam sensitization of Mtb H37Rv; AID 434955; M. tuberculosis H37Rv growth with meropenem, percent inhibition; inhibition, % at 25 µM; hit rate 0.27% among 330,000; call rule not given here;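 note: growth measured after seven days incubation then overnight dye step; 0% = bacteria only wells and 100% = bacteria with antibiotic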
GDH-TPI counter: counter-screen for M. tuberculosis FBA inhibitors: GDH-TPI coupled enzymes; GDH-TPI coupled enzyme counterscreen, NADH absorbance; AID 588335; inhibition, % at 4.8 µM; hit rate 1.2% among 360,000;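 note: 0% = DMSO wells and 100% = wells lacking the enzyme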
The depositor's hits bear a star; u = inconclusive; x = no result given; + = active, no number. Cut-off read from the data, not from the text of the source, unless noted: active = inhibition above about 30%; inactive = the rest.

SMILES	CCHF vOTU inh	RecA intein inh	FBA Mtb inh	Mtb bLac sens	GDH-TPI counter
Oc1ccccc1C=NNc1nc2ccccc2s1	7.1	x	2.7	x	23.8
FC(F)(F)c1nnc(-c2ccccc2)nc1Sc1ccc(Cl)cc1	-7.6	23.4	1.4	97.4	-1.0
Cc1noc(C)c1COC(=O)c1ccc(-c2nc3ccccc3s2)s1	-2.4	-3.0	5.9	4.0	16.8
CCN1C(=O)N[C@H]2C[C@H](C(=O)N3CCCC3)[C@H](C)[C@H](c3ccccc3)C[C@H]21	-9.7	x	x	x	x
O=c1oc2cc(O[C@@H]3OC[C@@H](O)[C@H](O)[C@H]3O)ccc2c2ccccc12	-67.3	-0.6	71.5*	1.1	14.7
S=C(NN=Cc1ccc2c(c1)OCO2)NN=Cc1ccc2c(c1)OCO2	10.4	x	1.1	x	61.7*
CC(=NNC(=O)CSc1nnc(-c2ccccc2)n1-c1ccccc1)c1cccc([N+](=O)[O-])c1	9.8	x	x	x	x
COc1ccccc1-n1cnnc1SCC(=O)N1CCOCC1	9.6	-1.6	0.8	-6.9	-1.5
Cc1ccc(/C=N/NC(=O)c2nnn(-c3nonc3N)c2CN(C)c2ccccc2)s1	11.3	1.0	-1.1	1.4	33.6*
O=C1NC(=O)C(Nc2cccc3ccccc23)S1 (stereo not given)	-6.8	-3.1	6.6	-10.1	36.2*
CC(=O)CC[C@@H]1CC[C@]2(CCCN(S(C)(=O)=O)C2)O1	7.2	x	x	x	x
Clc1nc2sccn2c1/C=N/n1cnc2ccccc21	2.6	-4.0	-0.4	-2.2	46.9*
COc1cc2cc(C(N)=O)c(N)nc2cc1OC	-203.7	-259.3	+	-0.7	-1.9
COc1ccc(NC(=O)/C(C#N)=C/c2ncc([N+](=O)[O-])n2C)c(OC)c1	1.4	37.2*	-6.1	50.4	2.1
COc1ccc2c(c1OC)C(=O)N1C2SC(C)(C)[C@H]1C(=O)NCC(C)C (stereo not given in full)	2.0	2.3	152.0*	-2.3	2.8
COc1ccc(-c2cc(C(=O)N3CCN(c4ccccc4O)CC3)c3ccccc3n2)cc1	-12.1	x	8.0	10.5	6.7
COc1ccc(NC(=O)c2cc(-c3ccco3)nc3ccccc23)cc1	-5.6	-1.1	2.7	0.2	6.4
CSc1ccccc1NC(=O)Nc1ccc(Cl)cc1	18.7	-1.8	-0.4	-6.5	0.0
Cn1c2ccc(Br)cc2c2nnc(SCC(=O)O)nc21	5.5	1.3	-0.9	10.8	30.8*
Clc1ccc(NCc2cccnc2)cc1	7.5	0.1	13.0	-6.6	3.5
CCOC(=O)[C@]12CCCC=C1N(CCCOC)C(=O)[C@@H]2CC(=O)NCc1ccc(OC)c(OC)c1	9.6	x	x	x	x
Cc1nc(-c2cccc(S(=O)(=O)N3CCCCC3)c2)cs1	10.3	0.6	3.9	-9.3	-10.3
COc1ccc2c(CC(=O)N[C@@H](Cc3ccccc3)C(=O)O)cc(=O)oc2c1C	-98.1	0.7	148.7*	-4.5	21.0
CC(=O)Nc1cccc(OC(=O)COc2ccc(Br)cc2)c1	-10.3	35.4*	3.2	2.5	0.0
O=C(CSc1nc2ccccc2nc1N1CCCC1)N1CCN(c2cccc(C(F)(F)F)c2)CC1	14.2	x	x	x	x
SMILES	CCHF vOTU inh	RecA intein inh	FBA Mtb inh	Mtb bLac sens	GDH-TPI counter
COc1ccc(-c2cc(=O)c3ccccc3[nH]2)cc1	-13.3	-1.6	11.8	-5.1	11.2
Cc1cccc(CSc2nc(N)c(C#N)c(-c3cccs3)c2C#N)c1	7.4	2.5	1.7	-10.4	4.8
CCOc1cc(/C=N/NC(=O)c2cc3c(ccc4ccccc43)o2)ccc1O	10.9	-2.6	8.7	-3.6	43.5*
Cc1cc(C(=O)N/N=C/c2cccn2C)no1	-14.0	4.6	-0.4	2.8	31.0*
Cc1nn(-c2ccccc2)c2sc(-c3nnc(SCC(=O)O)o3)cc12	-31.8	0.6	101.4*	23.4	16.7
Cc1cc(OCC(=O)C(C)(C)C)c2c(C)c(C)c(=O)oc2c1	-6.0	-0.4	48.6*	-3.8	5.1
Nc1ccc(C(=O)N/N=C2\CCCc3c2[nH]c2ccccc32)cc1	-4.6	-1.2	12.3	-2.6	62.2*
COC(=O)[C@@]12C[C@@H](CC(=O)NCc3ccccc3)C(=O)N(CCc3ccc(OC)c(OC)c3)C1=CCC(C)(C)C2	19.5	x	x	x	x
Cc1cccc(Nc2nc(-c3c(C)nc4ccccn34)cs2)c1	9.8	2.8	0.7	3.1	7.1
Cc1ccsc1/C=N/NC(=O)c1nnn(-c2nonc2N)c1CN(C)c1ccccc1	7.0	-2.7	2.5	1.6	37.0*
COC(=O)c1ccc2c(c1O)C(=O)c1ccccc1C2=O	6.6	44.4*	-3.9	100.1	6.4
COc1ccccc1NC=C1C(=O)OC(C)(C)OC1=O	13.3	-0.3	-1.9	-16.9	46.8*
COc1cc(NC(=O)c2ccc3c(c2)OCO3)ccc1NC(=O)c1ccco1	7.4	-3.3	0.0	-1.8	41.8*
CC(=O)Oc1ccc(N(C(C)=O)S(=O)(=O)c2ccc(C)cc2C)c2ccccc12	10.7	0.9	-1.7	2.1	8.5
Cn1cnc2c(N/N=C/c3cccs3)ncnc21	4.7	-4.6	-1.8	-8.7	39.1*
O=C(NC1CCCCCC1)C1CCN(S(=O)(=O)c2cnc[nH]2)CC1	2.8	-0.7	-1.6	-5.2	-5.4
Oc1cccc(Nc2nc(O)c(/C=C3\C=Nc4ccccc43)s2)c1	-1.8	x	5.0	-0.8	41.2*
Nc1ccc(O)c([N+](=O)[O-])c1	12.6	x	-2.6	-3.0	4.9
CCOC(=O)C1(Cc2ccccc2)CCN(Cc2ccccc2[N+](=O)[O-])CC1	-3.4	x	x	x	x
O=C(N/N=C\c1ccc(Cl)s1)c1cccs1	19.4	-0.9	-1.9	62.6	32.7*
Cc1ccccc1NC(=S)N=Nc1c(O)n(C)c2ccc(S(=O)(=O)N3CCOCC3)cc12	-6.3	40.8*	-9.2	2.3	0.4
Cn1cccc1C(=O)N1CCN(S(=O)(=O)c2ccccc2F)CC1	-5.2	x	x	x	x
CN(NC(=O)c1cccc(Cl)c1)c1nc(-c2ccccc2)nnc1C(F)(F)F	-2.7	-8.7	2.8	4.2	14.2
C[C@@H]1COc2cc(Br)ccc2S(=O)(=O)N1Cc1cn(Cc2ccc(F)cc2)nn1	-5.2	x	x	x	x
Cc1ccc(C2C(C#N)=C(N)Oc3n[nH]c(-c4ccccc4)c32)o1 (stereo not given)	4.1	87.5*	1.4	4.6	13.7
CCOC(=O)[C@]12CCCCC/C=C\1N(Cc1ccc(OC)cc1)C(=O)[C@H]2CC(=O)NCc1ccccc1	10.8	x	x	x	x
Cc1ccc(Cn2cc(CN3[C@@H](CC(C)C)COc4cc(Br)ccc4S3(=O)=O)nn2)cc1	0.0	x	x	x	x
CC(=O)NC1N=C(C)N(c2ccccc2)C1=O (stereo not given)	7.7	52.2*	2.9	0.3	13.6
COc1ccc(-c2cc(=O)oc3cc(OCc4nn[nH]n4)ccc23)cc1	4.4	0.1	1.7	-2.6	36.2*
CC(/C=C1\SC(=S)N(NC(=O)c2cccc(O)c2)C1=O)=C\c1ccccc1	12.9	31.3*	-4.0	58.1	10.2

Assay outcomes from PubChem BioAssay.
